About 83,000 compounds went through this panel and 20% of them were active in at least one assay; those are over-represented in the sample as a whole.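 Method: cells in 96-well plates; compound added at one concentration; 48 h incubation; percent growth measured; values under 10 scored active.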 The source made the active and inactive calls.
Key:
Test in all cases: NCI-60 one-dose screen, 48 h (100 = growth as untreated, 0 = no growth, -100 = all killed)
Details in all cases: 10 µM unless noted
T-47D breast = system: T-47D breast
BT-549 breast = system: BT-549 breast
MDA-MB-435 melanoma = system: MDA-MB-435 melanoma
SW-620 colon = system: SW-620 colon
MCF7 breast = system: MCF7 breast
HCT-116 colon = system: HCT-116 colon
HCC-2998 colon = system: HCC-2998 colon
KM12 colon = system: KM12 colon

Measured: growth

O=c1cc(-c2ccccc2)nc(SCc2nc3cc(Cl)c(Cl)cc3[nH]2)[nH]1
inactive: T-47D breast 79% | BT-549 breast 108% | MDA-MB-435 melanoma 105% | SW-620 colon 104% | MCF7 breast 92.5% | HCT-116 colon 97.3% | HCC-2998 colon 102% | KM12 colon 96%

CC(C)n1c2ccc(Br)cc2c2c3c(c4c5ccccc5ccc4c21)C(=O)NC3=O
inactive: T-47D breast 63.3% | BT-549 breast 95.9% | MDA-MB-435 melanoma 92.4% | SW-620 colon 101% | MCF7 breast 86.2% | HCT-116 colon 85.2% | HCC-2998 colon 103% | KM12 colon 52.7%

COc1ccc2[nH]cc(-c3nonc3-c3c[nH]c4ccc(Br)cc34)c2c1
active: T-47D breast 3.83%
inactive: BT-549 breast 74.9% | MDA-MB-435 melanoma 65.8% | SW-620 colon 59.5% | MCF7 breast 31.2% | HCT-116 colon 36.7% | HCC-2998 colon 22.2% | KM12 colon 15.5%

N#Cc1c(-c2ccc(Br)cc2)nc2c(N=Nc3ccc(S(N)(=O)=O)cc3)c(N)nn2c1N
inactive: T-47D breast 31.5% | BT-549 breast 73.8% | MDA-MB-435 melanoma 56.2% | SW-620 colon 44.1% | MCF7 breast 31.6% | HCT-116 colon 24.9% | HCC-2998 colon 61.8% | KM12 colon 51.8%

OC1(c2ccccc2)c2ccccc2N(c2ccccc2)c2ccc(Cl)cc21 (configuration not stated)
active: T-47D breast -85.1% | BT-549 breast -78.7% | MDA-MB-435 melanoma -81.5% | SW-620 colon -85.7% | MCF7 breast -88% | HCT-116 colon -85.9% | HCC-2998 colon -90.1% | KM12 colon -87.6%

CCN(CC)CCOc1ccc(/C(=C(\C)Cc2ccc(OC)cc2)c2ccc(OC(=O)NCc3ccccc3)cc2)cc1
inactive: T-47D breast 40.6% | BT-549 breast 77.4% | MDA-MB-435 melanoma 40.7% | SW-620 colon 57.6% | MCF7 breast 20.6% | HCT-116 colon 25.3% | HCC-2998 colon 70.6% | KM12 colon 63.4%

Ic1ccc(Nc2nc3nonc3nc2Nc2ccc(I)cc2)cc1
inactive: SW-620 colon 13.8%
active: T-47D breast -9.49% | BT-549 breast -21.7% | MDA-MB-435 melanoma 6.04% | MCF7 breast 3.42% | HCT-116 colon 0.308% | HCC-2998 colon 8.32% | KM12 colon 7.87%

CCN1CCN(CCNc2nccc(-c3c(-c4ccc(F)c(O)c4)nc4occn34)n2)S1(=O)=O
active: T-47D breast -1.77%
inactive: BT-549 breast 21.2% | MDA-MB-435 melanoma 10.1% | SW-620 colon 44.1% | MCF7 breast 17.7% | HCT-116 colon 16.3% | HCC-2998 colon 57.3% | KM12 colon 13.7%

COc1ccc(-c2nc(SCC(=O)Nc3nc4ccc(C)cc4s3)[nH]c(=O)c2C#N)cc1OC
inactive: T-47D breast 94.8% | BT-549 breast 97.8% | MDA-MB-435 melanoma 101% | SW-620 colon 96.2% | MCF7 breast 95.6% | HCT-116 colon 94.8% | HCC-2998 colon 105% | KM12 colon 102%

COc1cc([C@@H](CCO)C[C@H](C)c2ccc3ccccc3c2)cc(OC)c1OC
inactive: T-47D breast 45.3% | BT-549 breast 26% | SW-620 colon 18.9% | MCF7 breast 18.8% | HCT-116 colon 18.7% | HCC-2998 colon 56.1% | KM12 colon 26.3%
active: MDA-MB-435 melanoma 2.44%

CSc1ccc(N2C(=N)C(=S)N(c3ccc(C)cc3)C2=O)cc1
inactive: T-47D breast 83% | BT-549 breast 72.2% | MDA-MB-435 melanoma 102% | SW-620 colon 103% | MCF7 breast 85.4% | HCT-116 colon 93.7% | HCC-2998 colon 104% | KM12 colon 96.5%

N#Cc1c(-c2ccccc2)nc2c(c(-c3ccc(Cl)cc3)nn2-c2ccccc2)c1-c1ccc([N+](=O)[O-])cc1
inactive: T-47D breast 90.2% | BT-549 breast 111% | MDA-MB-435 melanoma 103% | SW-620 colon 96.1% | MCF7 breast 91.7% | HCT-116 colon 88.9% | HCC-2998 colon 120% | KM12 colon 102%

CC(C)C1C2=C(NCCN1C(=O)c1ccncc1)C(C)(C)N(Cc1ccccc1)C2=O (configuration not stated)
inactive: T-47D breast 103% | BT-549 breast 104% | MDA-MB-435 melanoma 104% | SW-620 colon 105% | MCF7 breast 95.5% | HCT-116 colon 92.8% | HCC-2998 colon 100% | KM12 colon 97.6%

CN(C)Cc1cc(C(C)(C)C)cc(Br)c1O
inactive: T-47D breast 99.6% | BT-549 breast 114% | MDA-MB-435 melanoma 101% | SW-620 colon 87.7% | MCF7 breast 87.9% | HCT-116 colon 103% | HCC-2998 colon 109% | KM12 colon 109%

O=C(/C=C/C12c3ccccc3C(c3ccccc31)C1C(=O)NC(=O)C12)c1ccc(I)cc1 (configuration not stated)
inactive: T-47D breast 38.9% | BT-549 breast 46.1% | MDA-MB-435 melanoma 31.2% | SW-620 colon 25% | MCF7 breast 16.5% | HCT-116 colon 35.8% | HCC-2998 colon 100% | KM12 colon 57.8%

CCOC(=O)c1c(C)nc2c(c1N)C(=O)C(=O)N2Cc1ccc(OC)cc1
inactive: T-47D breast 49.1% | BT-549 breast 80.5% | MDA-MB-435 melanoma 31% | SW-620 colon 41.9% | MCF7 breast 18.6% | HCT-116 colon 25.1% | HCC-2998 colon 99.3% | KM12 colon 25.7%

O=C1NC(=O)C(c2coc3cc(Br)ccc23)=C1c1c[nH]c2ccccc12
active: MDA-MB-435 melanoma -7.93%
inactive: T-47D breast 34.7% | BT-549 breast 67.9% | SW-620 colon 35.4% | MCF7 breast 30.4% | HCT-116 colon 27.3% | HCC-2998 colon 108% | KM12 colon 31.7%

CN1CCN(Cc2ccc(NC(=O)c3cncc(C#Cc4cnc(N)cc4C#N)c3)cc2C(F)(F)F)CC1
active: MDA-MB-435 melanoma 2.03% | SW-620 colon -2.02% | HCT-116 colon 1.47% | KM12 colon 5.45%
inactive: T-47D breast 24.7% | BT-549 breast 37.5% | MCF7 breast 18.7% | HCC-2998 colon 22.5%

Cc1nc2sc(C(=O)Nc3ccccn3)c(N)c2cc1C(C)O (configuration not stated)
active: MDA-MB-435 melanoma -31.6%
inactive: T-47D breast 73.1% | BT-549 breast 85.1% | SW-620 colon 48.8% | MCF7 breast 29.6% | HCT-116 colon 48.1% | HCC-2998 colon 74.8% | KM12 colon 37.5%

CC1(C)CC[C@]23CC[C@]4(C)[C@H](CC[C@@H]5[C@@]6(C)C/C(=C/O)C(=O)C(C)(C)[C@@H]6CC[C@]54C)[C@H]2[C@H]1OC3
inactive: T-47D breast 114% | BT-549 breast 111% | MDA-MB-435 melanoma 97.7% | SW-620 colon 103% | MCF7 breast 85.7% | HCT-116 colon 105% | HCC-2998 colon 110% | KM12 colon 114%

O=c1oc2c(cc1-c1ccccc1)c[n+]([O-])c1ccccc21
inactive: T-47D breast 91% | BT-549 breast 95.5% | MDA-MB-435 melanoma 101% | SW-620 colon 103% | MCF7 breast 91.1% | HCT-116 colon 98.8% | HCC-2998 colon 107% | KM12 colon 104%

O=C(/C=C/c1ccccc1)c1ccc(-n2cc(CN3CCN(c4cc5c(cc4F)c(=O)c(C(=O)O)cn5C4CC4)CC3)nn2)cc1
active: HCT-116 colon 6.95%
inactive: T-47D breast 92.9% | BT-549 breast 76.7% | MDA-MB-435 melanoma 79.5% | SW-620 colon 83.7% | MCF7 breast 58.2% | HCC-2998 colon 88.3% | KM12 colon 73.7%

COC12C=C/C(=C(/C(=O)OCc3csc(SC)n3)C(=O)CCCCCCCCC3(OC)C=C/C(=C(/C(=O)OCc4cnc(SC)s4)C(=O)CCCCCCCC1)O3)O2 (configuration not stated)
inactive: T-47D breast 41.9% | BT-549 breast 31.7% | MDA-MB-435 melanoma 10% | SW-620 colon 27.6% | MCF7 breast 23.3% | KM12 colon 18.1%
active: HCT-116 colon 7.05% | HCC-2998 colon -62.4%

CCCCNC(=O)c1ccc2c(c1)nc(-c1ccccc1)n2C1CCCCC1
inactive: T-47D breast 88.1% | BT-549 breast 99.7% | MDA-MB-435 melanoma 99.9% | SW-620 colon 107% | MCF7 breast 82.1% | HCT-116 colon 93.1% | HCC-2998 colon 102% | KM12 colon 88.4%

Cc1[nH]c(C(=O)Nc2ccccc2OC2CCN(CCN3CCOCC3)CC2)c(Cl)c1Cl
inactive: T-47D breast 86.6% | BT-549 breast 80.5% | MDA-MB-435 melanoma 105% | SW-620 colon 99.7% | MCF7 breast 87.2% | HCT-116 colon 77.1% | HCC-2998 colon 107% | KM12 colon 103%

Cc1cccc(N=Nc2cccc(C)c2)c1
inactive: T-47D breast 110% | BT-549 breast 108% | MDA-MB-435 melanoma 100% | SW-620 colon 106% | MCF7 breast 97.5% | HCT-116 colon 111% | HCC-2998 colon 112% | KM12 colon 110%

C[C@H]1[C@H](C)CC[C@]2(C(=O)NCCNCCN)CC[C@]3(C)C(=CC[C@@H]4[C@@]5(C)CCC(=O)C(C)(C)[C@@H]5CC[C@]43C)[C@H]12
active: MDA-MB-435 melanoma -75.7% | SW-620 colon -74.7% | HCT-116 colon -51.8% | HCC-2998 colon -43.7%
inactive: T-47D breast 39.8% | BT-549 breast 92.3% | MCF7 breast 12.6% | KM12 colon 11.4%

[N-]=[N+]=NCC1OC(n2cnc3c(NC(=O)Nc4ccccc4)ncnc32)C2OC(=O)CC12 (configuration not stated)
inactive: T-47D breast 103% | BT-549 breast 104% | MDA-MB-435 melanoma 109% | SW-620 colon 105% | MCF7 breast 92.3% | HCT-116 colon 101% | HCC-2998 colon 107% | KM12 colon 106%

Cn1cc(-c2csc(-c3cn(C)c4ccccc34)n2)c2cnccc21
active: MDA-MB-435 melanoma -79.4% | SW-620 colon -47.6% | HCT-116 colon -74.6% | HCC-2998 colon -63.4%
inactive: T-47D breast 67.4% | BT-549 breast 87.8% | MCF7 breast 10.5% | KM12 colon 26.6%
